This is an account of results in PubChem BioAssay AID720650 (Broad Institute, 2013).

Values without a mark were called inactive. Activity calls are given as the source filed them. How the calls were made is not given here.

Broadly, the AC50 is the concentration giving half of the maximal activity seen.

A short description of this experiment: C difficile toxins, biochemical counterscreen, UDPG substrate absence, confirmatory dose response (AID 720650). The conditions noted are these: series mostly up to 19.5 µM. (In general: Counterscreens check selectivity or assay interference.)
As to `COc1ccc(C2=NS(=O)(=O)N(C)C(C(=O)NCc3ccc(F)cc3)=C2)cc1OC`, the AC50 entry is “inactive”.

In the case of `COc1ccc(OCc2cc(-c3ccc(Cl)cc3)no2)cc1`, the AC50 entry is “inactive”.

As for `COc1cccc(-n2c(SCC(=O)N3CCOCC3)nnc2-c2c[nH]c3ccccc23)c1`, the AC50 entry was “inactive”.

For the molecule `CCC(=O)N1CC[C@@H]2[C@H]1c1cc(-c3ccc(OC)cc3)ccc1N(C)[C@H]2CO`, the AC50 is > 20 µM.

As for `COc1ccc(NC(=O)CSc2nccn2C)cc1S(N)(=O)=O`, the AC50 entry is “inactive”.

With `C[C@H]1CN([C@@H](C)CO)C(=O)c2c(c3ccccc3n2C)-c2ccccc2CO[C@H]1CN(C)C`, the AC50 entry was “inactive”.

Turning to `O=c1c2ccccc2oc2ccc(NCCCN3CCOCC3)cc12`, the AC50 result is “inactive”.

As to `NC1=NC[C@H](Cc2ccc(O)cc2)N1CCc1cc(C(F)(F)F)cc(C(F)(F)F)c1`, the AC50 result was “inactive”.

Turning to `Cc1noc(C)c1NC(=O)N(C)C[C@@H]1Oc2ccc(NC(=O)C3CCCCC3)cc2C(=O)N([C@@H](C)CO)C[C@H]1C`, the AC50 result was “inactive”.

With `O=C(CSc1ccc2nnc(-c3ccc(F)cc3)n2n1)N1CCOCC1`, the AC50 result is “inactive”.

For `Oc1ccc(CCc2ccccn2)cc1`, the AC50 was 11.6 µM (active).

As to `CCC(=O)Nc1ccc2c(c1)OC[C@@H](C)N(C(=O)NC(C)C)C[C@H](C)[C@H](OC)CN(C)C2=O`, the AC50 result is “inactive”.

Turning to `COc1ccccc1Nc1nnc(SCc2cc(=O)n3ccsc3n2)s1`, the AC50 is > 39 µM.

In the case of `c1ccc(-c2nnc(OCC3CCCO3)c3ccccc23)cc1` (centres undefined), the AC50 result was “inactive”.

Consider `CC1=NCCc2c1[nH]c1cc(O)ccc21`, for which the AC50 was 21.9 µM (active).

With `CCCCn1c(=S)[nH]c2c(=O)n(C)c(=O)n(C)c21`, the AC50 was 14.9 µM (active).

For `CC(=O)Nc1cc(-c2ccc(F)cc2)[nH]n1`, the AC50 is 2.6 µM (active).

Consider `O=C(Cn1cc(COc2ccc(Cl)c(Cl)c2)nn1)NS(=O)(=O)c1ccccc1OC(F)(F)F`, for which the AC50 result was “inactive”.

As to `Cc1cc(C)c(C)c(S(=O)(=O)N2CCCCC2C(=O)O)c1C` (centres undefined), the AC50 is > 39 µM.

Consider `CC(C)(C)N1[C@@H](CC(=O)O)c2cc(C(F)(F)F)ccc2S1(=O)=O`, for which the AC50 entry was “inactive”.

Take `Oc1ccc(/C=N/N2CCN(Cc3ccccc3)CC2)cc1`: the AC50 is > 39 µM.

Take `CCNC(=O)C[C@H]1CC[C@@H]2[C@@H](COc3ccc(NC(C)=O)cc3C(=O)N2C)O1`: the AC50 entry is “inactive”.

In the case of `CCc1ccc(NC(=O)c2cc(C)on2)cc1`, the AC50 entry was “inactive”.

As to `CCN(CCN(C)C)C(=O)C1CCN(S(=O)(=O)c2c(C)noc2/C=C/c2ccccc2F)CC1`, the AC50 entry was “inactive”.

In the case of `CCOC(=O)c1nnn(-c2nonc2N)c1-c1ccc(F)cc1`, the AC50 result was “inactive”.

As to `Cn1c(SCc2nnc(-c3ccccc3)o2)nc2ccccc21`, the AC50 result was “inactive”.

With `CC(Oc1ccc(Cl)cc1Cl)C(=O)Nc1ccc(O)cc1` (centres undefined), the AC50 is 12.9 µM (active).

Take `CCN(CC)CCNc1ccc(C)c2sc3ccc(O)cc3c(=O)c12`: the AC50 is 5.7 µM (active).

As for `Nc1ccc2nc(-c3cccs3)[nH]c2c1`, the AC50 is 11 µM (active).

Consider `CN(c1ccc(O)cc1)c1nc(-c2cccnc2)cs1`, for which the AC50 entry was “inactive”.

Regarding `COc1cc(/C=N/N2C(=O)C3C4C=CC(CC4)C3C2=O)ccc1O` (centres undefined), the AC50 entry was “inactive”.

As to `NS(=O)(=O)c1ccc(CCNC(=O)c2ccc(CS(=O)(=O)c3ccc(Br)cc3)o2)cc1`, the AC50 result is “inactive”.

For the molecule `COc1ccc(C2=NS(=O)(=O)N(C)C(C(=O)N(C)Cc3ccccc3)=C2)cc1OC`, the AC50 result is “inactive”.

On to `CC[C@H](C)[C@H]1CNC(=S)N1CC1CCN(CCCC2CCCC2)CC1`, for which the AC50 entry is “inactive”.

Consider `O=C(C[C@H]1C[C@H]2c3cc(NC(=O)c4ccc5c(c4)OCO5)ccc3O[C@H]2[C@@H](CO)O1)NCc1cccc(F)c1`, for which the AC50 entry is “inactive”.

In the case of `COc1ccc(NS(=O)(=O)c2cc(N=Nc3c(O)[nH]c(=O)[nH]c3=O)ccc2Cl)cc1`, the AC50 result is “inactive”.

With `Cc1cccc(-n2nnc(C(=O)NCc3ccccc3Cl)c2N)c1`, the AC50 entry is “inactive”.

`Cc1ccc(C2=NS(=O)(=O)N(C)C(C(=O)NCc3cccs3)=C2)cc1`: the AC50 result was “inactive”.

Take `CN(C)c1ccc(C(=S)N2CCN(C(=S)Nc3ccc(Cl)cc3)CC2)cc1`: the AC50 entry is “inactive”.
